The whole screen tested about 5,500 compounds, of which about 2,000 (36%) were called active. Another 18% or so got no clear call; they are omitted. Cut-off read from the data, not from the text of the source: active = normalized growth mostly below about 0.91 (no sharp cut-off); inconclusive = no clear call, values can overlap the other calls; inactive = mostly above about 0.92. Some of the results follow.
Assay: chemical genetic growth profiling, strain panel (AID 1159580);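 note: tested at 20 µM; growth read once vehicle control cultures reached saturation at 30 °C; 1 = growth at the plate median or of vehicle wells; lower values mean less growth of the strain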
Details: S. cerevisiae deletion strains, growth OD

Measured: normalized growth

Cc1c2c(=O)[nH]ncc2c(-c2ccccc2)n1-c1ccc([N+](=O)[O-])cc1
inactive: locus YAR019C, strain CDC15, hits give low values 0.99 | locus YBL105C, strain PKC1, hits give low values 0.999 | locus YBR135W, strain CKS1, hits give low values 0.998 | locus YBR136W, strain MEC1, hits give low values 0.993 | locus YBR160W, strain CDC28, hits give low values 0.99 | locus YDL017W, strain CDC7, hits give low values 0.999 | locus YDL028C, strain MPS1, hits give low values 0.987 | locus YDL101C, strain DUN1, hits give low values 0.991 | locus YDL108W, strain KIN28, hits give low values 0.989 | locus YDL132W, strain cdc53, hits give low values 0.991 | locus YDL214C, strain PRR2, hits give low values 0.953 | locus YDR052C, strain DBF4, hits give low values 1 | locus YDR054C, strain cdc34, hits give low values 1 | locus YDR226W, strain ADK1, hits give low values 0.991 | locus YDR477W, strain SNF1, hits give low values 0.925 | locus YER123W, strain YCK3, hits give low values 0.958 | locus YER133W, strain GLC7, hits give low values 0.946 | locus YFL009W, strain cdc4, hits give low values 0.975 | locus YFL029C, strain CAK1, hits give low values 0.977 | locus YFR003C, strain YPI1, hits give low values 0.99 | locus YFR019W, strain FAB1, hits give low values 0.95 | locus YFR028C, strain CDC14, hits give low values 0.978 | locus YGR040W, strain KSS1, hits give low values 0.939 | locus YGR052W, strain FMP48, hits give low values 1.01 | locus YGR092W, strain DBF2, hits give low values 1 | locus YHR079C, strain IRE1, hits give low values 0.994 | locus YHR082C, strain KSP1, hits give low values 1.01 | locus YHR205W, strain SCH9, hits give low values 0.937 | locus YIL147C, strain SLN1, hits give low values 0.993 | locus YJL095W, strain BCK1, hits give low values 0.903 | locus YJL128C, strain PBS2, hits give low values 0.988 | locus YJL157C, strain FAR1, hits give low values 0.971 | locus YJR016C, strain ILV3, hits give low values 0.986 | locus YJR066W, strain TOR1 (second series), hits give low values 0.928 | locus YJR066W, strain TOR1, hits give low values 0.954 | locus YKL048C, strain ELM1, hits give low values 0.94 | locus YKL067W, strain YNK1, hits give low values 0.935 | locus YKL101W, strain HSL1, hits give low values 0.968 | locus YKL193C, strain SDS22, hits give low values 0.996 | locus YKL203C, strain TOR2, hits give low values 1.03 | locus YLR113W, strain HOG1, hits give low values 0.871 | locus YLR133W, strain CKI1, hits give low values 0.975 | locus YLR403W, strain SFP1, hits give low values 0.963 | locus YML070W, strain DAK1, hits give low values 0.93 | locus YMR001C, strain CDC5, hits give low values 0.989 | locus YMR205C, strain PFK2 (second series), hits give low values 0.956 | locus YMR277W, strain FCP1, hits give low values 0.979 | locus YNL006W, strain LST8, hits give low values 0.983 | locus YNL020C, strain ARK1, hits give low values 0.975 | locus YNL161W, strain CBK1, hits give low values 0.998 | locus YNL183C, strain NPR1, hits give low values 1.03 | locus YNL207W, strain RIO2, hits give low values 1 | locus YNL222W, strain SSU72, hits give low values 0.98 | locus YNL307C, strain MCK1 (second series), hits give low values 0.949 | locus YOL078W, strain AVO1, hits give low values 0.995 | locus YOL136C, strain PFK27, hits give low values 0.938 | locus YOR061W, strain CKA2, hits give low values 0.955 | locus YOR119C, strain RIO1, hits give low values 0.975 | locus YOR231W, strain MKK1, hits give low values 0.936 | locus YOR329C, strain SCD5, hits give low values 0.993 | locus YPL031C, strain PHO85, hits give low values 0.941 | locus YPL153C, strain RAD53, hits give low values 0.939 | locus YPL204W, strain HRR25, hits give low values 0.933 | locus YPL209C, strain IPL1, hits give low values 1 | locus YPL256C, strain CLN2, hits give low values 0.931 | locus YPR025C, strain CCL1, hits give low values 0.988 | locus YPR106W, strain ISR1, hits give low values 1.01 | locus YPR111W, strain DBF20, hits give low values 1 | strain NNK1, hits give low values 1.01 | strain TSCII, hits give low values 0.987
active: locus YHR030C, strain SLT2, hits give low values 0.812

From PubChem BioAssay AID1159580 (chemical genetic matrix, 2015)
